Whole data set: some 35,000 sequences, median “fluorescence intensity (a.u.)” near 10,000, cut for the highest 2% near 52,000. This is one part of a sample in which the highest values are shown more often than they occur.
Target: T1, OsWOX13 (Oryza sativa, UniProt Q5QMM3 1-267)
T1 sequence: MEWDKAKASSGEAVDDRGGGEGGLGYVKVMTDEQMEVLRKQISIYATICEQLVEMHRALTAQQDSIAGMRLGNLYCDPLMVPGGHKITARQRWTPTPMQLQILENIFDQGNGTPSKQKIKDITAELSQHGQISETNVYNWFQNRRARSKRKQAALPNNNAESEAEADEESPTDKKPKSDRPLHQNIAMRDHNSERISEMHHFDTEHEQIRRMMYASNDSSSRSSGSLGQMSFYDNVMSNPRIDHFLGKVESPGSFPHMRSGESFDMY
Test: protein-binding microarray (RPBM); PBS, 2% BSA, 51.3 ng/ul salmon testes DNA, 50 uM zinc acetate, 200 nM TF, 25 C, 1 h; high values mean tight binding
Conditions: protein: recombinant; tags: N-terminal polyhistidine and DsRed monomer fusion (pET32a); label: CyDye5-dUTP incorporated in the synthesized complementary strand; 3' TTTTT single-stranded linker to array surface; dsDNA, one strand shown
How it was run: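 A custom Agilent array was converted to double-stranded form by primer extension with Cy5-dUTP and blocked with 2% BSA. Protein at 200 nM in PBS with 2% BSA, salmon testes DNA and 50 µM zinc acetate was applied for 1 h at 25 °C, followed by washing. The proteins were polyhistidine–DsRed N-terminal fusions of transcription factors, expressed in E. coli BL21-CodonPlus and Ni–NTA-purified. The binding signal is per-feature fluorescence intensity (arbitrary units) from an Axon 4000B scanner.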

Sequence | binding signal
GGGCCGTGATTGATTTGCTGGCGTGTGTGATTTTCAGCTGCGGAGTCACCTAGTGCAG | 62900 fluorescence intensity (a.u.)
TCATAAATTATTTATAATTGCCTTGCTTAATTTACGCCTTCGGAGTCACCTAGTGCAG | 28900 fluorescence intensity (a.u.)
CAAATAATTATTATACTTTGTCATGTCATATAAACTATATCGGAGTCACCTAGTGCAG | 17900 fluorescence intensity (a.u.)
TTTAGGATTGAAGTAAACTGTAAACTATATGTCTGACCGCCGGAGTCACCTAGTGCAG | 16600 fluorescence intensity (a.u.)
TTCGCTTTGATGGACGGCTCAGATCGGCTCCTAATCCATCCGGAGTCACCTAGTGCAG | 3310 fluorescence intensity (a.u.)
CTCTTGATTGCGGCGCGACTGCGAGCGAGAGAGCTTCACGCGGAGTCACCTAGTGCAG | 20500 fluorescence intensity (a.u.)
CGATGATTGTAATCTCATTGAACAGATGATCCTTCAGGATCGGAGTCACCTAGTGCAG | 52400 fluorescence intensity (a.u.)
TTTAATTGATAAATATTATCAATTATTAAACAGATAAGCGCGGAGTCACCTAGTGCAG | 62800 fluorescence intensity (a.u.)
TAGCTGATTATTACAGATGTTGGAGGATGAATAATTGTGACGGAGTCACCTAGTGCAG | 13500 fluorescence intensity (a.u.)
TCTTGATTGAAACAATCTTTTGATCCCATAATCTTGCCCGCGGAGTCACCTAGTGCAG | 63700 fluorescence intensity (a.u.)
CGACTGATTGGTTGGGGTCATGGTTGGAACAAAATTTCCTCGGAGTCACCTAGTGCAG | 52800 fluorescence intensity (a.u.)
TAATAACTTATACTGATATTGATTACTCCCTCCATCCCTACGGAGTCACCTAGTGCAG | 11800 fluorescence intensity (a.u.)
ATGCAAAGTTGCAGGGATTGATTGGCTGTTTCGTTTGCTACGGAGTCACCTAGTGCAG | 21800 fluorescence intensity (a.u.)
TATTTTCAATTATAGGTCTAATTGTTTTATTTAGGTGATTCGGAGTCACCTAGTGCAG | 20500 fluorescence intensity (a.u.)
GAACTAGCTTAATTAAACCACAATTAGAATATATGTAGGACGGAGTCACCTAGTGCAG | 3750 fluorescence intensity (a.u.)
AAACTTGATGGAATTCTTTAAATGTTCGATTGCTGGAGAGCGGAGTCACCTAGTGCAG | 16700 fluorescence intensity (a.u.)
TGCCAACTTATCCATCAATTGAGATTAATGATTTGGTCTTCGGAGTCACCTAGTGCAG | 13900 fluorescence intensity (a.u.)
CATATGATTAATTAAAATTTTATCATTTAGAACTTGAAAACGGAGTCACCTAGTGCAG | 34800 fluorescence intensity (a.u.)
ACAACAACAGCTTTGATCAATCAATCCATCAACTCAGGTTCGGAGTCACCTAGTGCAG | 11400 fluorescence intensity (a.u.)
GATATAATTGGTATTATTACTAGGTTGGTGTGATATCCTACGGAGTCACCTAGTGCAG | 27400 fluorescence intensity (a.u.)
CAGAATGACAACATTGACTGATTGACACTAGAAATACATACGGAGTCACCTAGTGCAG | 39000 fluorescence intensity (a.u.)

Sequence | binding signal
AATAGATTGATTGATTGATTGAATAATATAGATAGATTGACGGAGTCACCTAGTGCAG | 64400 fluorescence intensity (a.u.)
GAGACCATATCATTGATAGATACATGCATGCATCCTACTACGGAGTCACCTAGTGCAG | 7660 fluorescence intensity (a.u.)
AACCGAAAATTATTATTTTAATCGGCGTGGTGTCCACTGGCGGAGTCACCTAGTGCAG | 4880 fluorescence intensity (a.u.)
GCTCCGGCGAGGCGAGGTCGGAGATCCCACCGCCGTGTCGCGGAGTCACCTAGTGCAG | 65500 fluorescence intensity (a.u.)
AATAAAATAATAATTATATAATTTTAGTAAGATAATTGAACGGAGTCACCTAGTGCAG | 19200 fluorescence intensity (a.u.)
ACTATTAATGTGAACTGATATGATACATTTTAGAGCTAGCCGGAGTCACCTAGTGCAG | 6440 fluorescence intensity (a.u.)
TTAAATTATATTTATATCAAATTATACTTTGATCAATACTCGGAGTCACCTAGTGCAG | 39900 fluorescence intensity (a.u.)
TGATTAAATATAACTAAACTGTCAACGACATAATGCATTACGGAGTCACCTAGTGCAG | 3470 fluorescence intensity (a.u.)
TTGAAATTGGAGATGATGTGACTGAAAAGTTGTGTGTGTACGGAGTCACCTAGTGCAG | 21000 fluorescence intensity (a.u.)
TAAGTAATTATTAATTCTTTTCCTATCATTTGATTTATTGCGGAGTCACCTAGTGCAG | 11700 fluorescence intensity (a.u.)
AAAGATTGAAACTCTGAACATTTAGGACAACGAACATCATCGGAGTCACCTAGTGCAG | 14000 fluorescence intensity (a.u.)
TGTAACTCTCGTATGTAATTGAGTAAAACATGTTGGTGCTCGGAGTCACCTAGTGCAG | 4540 fluorescence intensity (a.u.)
TCCACTTGGGTGATTAGAATCTGTCTTCCCTGTTTTAAGCCGGAGTCACCTAGTGCAG | 7670 fluorescence intensity (a.u.)
TTAATTAGGAGATATTGATTGATAAACGTACCTCTTGGTGCGGAGTCACCTAGTGCAG | 65300 fluorescence intensity (a.u.)
GTGTGATTTGCTAATTGGGTTTGTTATGAAGCTGGTTATCCGGAGTCACCTAGTGCAG | 54000 fluorescence intensity (a.u.)
CAACTAAACTTTTAATTTTAGCATAAACTAAACAGACCCACGGAGTCACCTAGTGCAG | 5430 fluorescence intensity (a.u.)
CATGATTAATTTTAGGCCGGTCATTGCTCGTGTCCTTGTTCGGAGTCACCTAGTGCAG | 65300 fluorescence intensity (a.u.)
TCTAATTAATCCATGATTAGCCTATGTGATGCTACAGTAACGGAGTCACCTAGTGCAG | 25100 fluorescence intensity (a.u.)
ATATAAATCAAATTTACAACTTTGCTGTAGCTATAATTTGCGGAGTCACCTAGTGCAG | 7160 fluorescence intensity (a.u.)
TTTCAAGAGATTAATTAATTTTCTCAACTTTGCAAGGGCACGGAGTCACCTAGTGCAG | 16000 fluorescence intensity (a.u.)
ATAAAATAAATGATAATTACATAAATTTCTTTAAATAAGACGGAGTCACCTAGTGCAG | 10900 fluorescence intensity (a.u.)

Reference: article PMC7819943, “Rice protein-binding microarrays: a tool to detect cis-acting elements near promoter regions in rice”
